Test results taken from PubChem BioAssay (NCI).
Compounds without any hit were thinned out: in the full panel of roughly 79,000, 15% have a hit. Cut-off read from the data, not from the text of the source: active = growth inhibition above about 70%; inactive = the rest.

Key:
[1] = NCI Yeast Anticancer Drug Screen. Data for the rad50 strain (AID 155);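 note: 0% = growth of vehicle-only cultures of the same strain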; details: S. cerevisiae rad50 strain growth inhibition; at 50.0 µM; stronger effect = higher value
Method in brief: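 Compounds were tested on a yeast strain with an engineered DNA damage repair alteration; the reported value is growth inhibition normalised to vehicle treatment.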

[2] = NCI Yeast Anticancer Drug Screen. Data for the mec2-1 strain (AID 157); details: S. cerevisiae mec2-1 strain, at 50.0 µM, stronger effect = higher value
Method in brief: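 Vehicle-treated cultures served as reference for growth inhibition of compound-exposed mec2-1 yeast.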

[3] = NCI Yeast Anticancer Drug Screen. Data for the sgs1 mgt1 strain (AID 161);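 note: 0% = growth of cultures given vehicle only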; details: S. cerevisiae sgs1 mgt1 strain, at 50.0 µM, stronger effect = higher value
Method in brief: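 Test agents were incubated with a DNA-repair-mutant yeast strain. Growth was then read and compared against vehicle-treated controls.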

[4] = NCI Yeast Anticancer Drug Screen. Data for the cln2 rad14 strain (AID 165);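 note: 0% = growth equal to vehicle treated cultures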; details: S. cerevisiae cln2 rad14 strain, at 50.0 µM, stronger effect = higher value
Method in brief: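 Each compound was tested on cln2 rad14 yeast. Inhibition of growth was calculated against vehicle-exposed controls.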

[5] = NCI Yeast Anticancer Drug Screen. Data for the bub3 strain (AID 167); details: S. cerevisiae bub3 mutant strain, at 50.0 µM, stronger effect = higher value
Method in brief: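 Growth of a checkpoint-deficient yeast mutant is measured after compound exposure. Values represent inhibition relative to vehicle.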

[6] = NCI Yeast Anticancer Drug Screen. Data for the mlh1 rad18 strain (AID 175); details: S. cerevisiae mlh1 rad18 strain growth inhibition; at 50.0 µM; stronger effect = higher value
Method in brief: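 Vehicle-treated cultures served as the reference for growth inhibition in a yeast strain carrying DNA damage repair alterations exposed to each compound.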

Measured: growth inhibition

Cc1ccc(OCC2OC(n3cnc4nc(Cl)nc(Cl)c43)CC2Oc2ccc(C)cc2)cc1 (stereo not given)
inactive: [1] 36% | [2] 12.4% | [3] 50.5% | [4] 50.2% | [5] 57.6% | [6] 15.2%

CCOC(=O)C(=O)C(CCC(=O)c1ccc2ccccc2c1O)C(=O)OCC (stereo not given)
inactive: [1] 2.6% | [2] -1.65% | [3] -2.9% | [4] 4.25% | [5] 0.5% | [6] -35.9%

CCC(C)C1(O)OC2CC3(C)OC(=CC3=O)/C(C)=C\C3OC(=O)C1(C)C32 (stereo not given)
inactive: [1] 7.65% | [2] -31.2% | [3] 37.5% | [4] 6.4% | [5] -20.1% | [6] -35.9%

CC(=O)c1ccc(NC(=O)/C(CC(=O)/C=C/c2ccccc2)=N/NC(N)=S)cc1
inactive: [1] 37.1% | [2] -32.4% | [3] 23.9% | [4] 16.3% | [5] 35.1% | [6] 9.65%

CC(C)O/N=C/c1cc(NC(=S)OC(C)C)ccc1Cl
inactive: [1] 2.35% | [2] -8.75% | [3] 11.1% | [4] -4.8% | [5] -10.9% | [6] -57.5%

C[C@@H]1C[C@](O)([C@@H](C)Cl)C(=O)O[C@@H]2CCN3CC=C(COC(=O)[C@]1(C)O)[C@H]23
inactive: [1] -14.2% | [2] -16.1% | [3] -7.95% | [4] -11.1% | [5] 5.7% | [6] -30.6%

COc1cc([C@H]2OC[C@H]3[C@@H]2CO[C@@H]3c2cc(OC)c3c(c2)OCO3)cc(OC)c1OC
inactive: [1] 17.1% | [2] -2.25% | [3] 1.25% | [4] 21.7% | [5] 39% | [6] -80.7%

Cc1cc2nn(C3CCCO3)nc2cc1C (stereo not given)
inactive: [1] -10.6% | [2] -23.5% | [3] -21.8% | [4] -15.3% | [5] -3.8% | [6] -36.4%

COc1ccc(OC)c(N(CN2C(=O)CCC2C(=O)O)C(C)=O)c1 (stereo not given)
inactive: [1] 10.2% | [2] 10.2% | [3] -13.3% | [4] 1.05% | [5] -17.7% | [6] -23.3%

Cc1ccc(NC(=O)/C(=N\NC(N)=O)c2c(O)c3ccccc3[nH]c2=O)cc1
inactive: [1] 1.45% | [2] 4.6% | [3] -10.5% | [4] 7.85% | [5] -3.05% | [6] -33%

Cc1ccc(OCC2OC(n3cnc4nc(N)nc(Cl)c43)CC2Oc2ccc(C)cc2)cc1 (stereo not given)
inactive: [1] 20.2% | [2] 28.4% | [3] 44.7% | [4] 46.5% | [5] 49.3% | [6] 2.6%

COc1ccc(/C=c2\[nH]c3nc(=O)c(N4CCOCC4)c(N)n3c2=O)cc1
inactive: [1] 0.9% | [2] -19.4% | [3] 1.6% | [4] -11.8% | [5] -26.1% | [6] -10.2%

CCCCCCSC[C@H](OC(C)=O)[C@@H](OC(C)=O)[C@@H](OC(C)=O)[C@@H](COC(C)=O)OC(C)=O
inactive: [1] -7% | [2] -14.8% | [3] 2.65% | [4] -2.95% | [5] 9% | [6] -5.35%

CCCCCC(O)(CCCCC)CCCCCCCCC1=C(O)c2ccccc2C(=O)C1=O
inactive: [1] -17.7% | [2] -18.6% | [3] -0.15% | [4] 5.75% | [5] 1% | [6] -79.2%

COc1cc(N(CCC#N)CCC#N)ccc1/C(N=Nc1ccc(Cl)cc1)=N/NC(=O)c1cc(Br)ccc1O
inactive: [1] 7.6% | [2] -7.45% | [3] -6.45% | [4] 7.2% | [5] 17.8% | [6] 52%

N#CC1(C#N)C2CCCCC23OC(=N)C1(C#N)C(c1ccccc1)O3 (stereo not given)
inactive: [1] 9.3% | [2] 12.2% | [3] -22.7% | [4] -15.3% | [5] -29.9% | [6] -16.6%

Cc1ccc(/C=N/Nc2nncc3ccccc23)s1
inactive: [1] 14.8% | [2] 16.1% | [3] 16.7% | [4] 21.2% | [5] 21.7% | [6] 38.5%

COc1ccc2cc1Oc1ccc(cc1)CC1c3cc(OC)c(cc3CCN1C)Oc1c(OC)c(OC)cc3c1C(C2)N(C)CC3 (stereo not given)
inactive: [1] -4.6% | [2] -15.7% | [3] -6.8% | [4] 6.9% | [5] 5.25% | [6] -43.3%

O=C(O)c1cc(C(=O)O)cc([N+](=O)[O-])c1
inactive: [1] -3.75% | [2] -5.9% | [3] 4.75% | [4] 0.25% | [5] 8.3% | [6] 7.35%

COc1cc2c3cc1Oc1c(OC)c(OC)cc4c1C(Cc1ccc(O)c(c1)-c1cc(ccc1OC)CC3N(C)CC2)N(C)CC4 (stereo not given)
inactive: [1] -1.25% | [2] -6.75% | [3] -2.15% | [4] 0.5% | [5] 8.85% | [6] -13.7%
